Results on 39 compounds are retold here after PubChem BioAssay AID1645849 (National Center for Advancing Translational Sciences (NCATS), 2021).

Structures are written as SMILES. Inconclusive results are not listed. Active and inactive are the calls of the source. Calls follow the shape of the dose curve; as a rule, active = well fitted inhibition curve with a large enough effect in the repeat runs; inconclusive = weak or mixed curves; inactive = no such curve, though single readings can be large or run the other way.

The assay in a line: Comparison of Janus kinase inhibitors to block the type I interferon pathway in human skeletal muscle cells: JAK inhibition assay. Particulars: IFN pathway HiBiT reporter; series mostly up to 45.9 µM. The text has this:
Assay Submitter: Travis B. Kinder Ph.D.
National Center for Advancing Translational Sciences (NCATS)
The family of Janus kinases (JAK1, JAK2, JAK3, TYK2) mediate signal transduction from cytokine receptors through phosphorylation and activation of intracellular signaling pathways and transcription factors. Small molecule antagonists of JAKs (jakinibs) have been developed with varying selectivity for the use in malignancies and immune regulation. […] We have assayed a library of 48 jakinibs for their ability to inhibit the JAK1/TYK2-dependent type I interferon (IFN) - major histocompatibility complex (MHC) class I pathway in human skeletal muscle cells genome-engineered to fuse a pro-luminescent HiBiT peptide to endogenous MHC class I.
The assay utilized CRISPR/Cas9 genome-engineered immortalized human myoblasts, C25cl48, where a pro-luminescent reporter HiBit was fused to the C-terminus of endogenous MHC class I allele HLA-B*08:01 (HLA-B HiBit myoblasts) (Kinder et al., 2020). HiBit is an 11 amino acid fragment of NanoLuc luminescent reporter (Promega Corporation), and when complexed to the larger LgBit fragment, the reconstituted enzyme produces light in the presence of furimazine substrate. Briefly, HLA-B HiBit myoblasts were plated into 1536-well plates, treated with 4.0 ng/ml human IFN-beta and 48 jakinibs in an 11-point, 1:3 titration with a high final concentration of 46 uM. After 24 hrs of treatment, cells were assayed by Nano-Glo HiBiT Lytic Detection System (Promega) and luminescence measured by a ViewLux 1430 Ultra HTS (Perkin Elmer).
Kinder TB, Dranchak PK, Inglese J. High-Throughput Screening to Identify Inhibitors of the Type I Interferon-Major Histocompatibility Complex Class I Pathway in Skeletal Muscle. ACS Chem Biol. 2020 Jul 17;15(7):1974-1986. doi: 10.1021/acschembio.0c00343
PROTOCOL TABLE (as described by Inglese et al., 2007)
SEQUENCE No. (e.g., 1, 2, 3, etc.); PARAMETER (e.g., Cells, Incubation, Reagent, etc.); VALUE; DESCRIPTION
1a; Cells; 5 uL; Seed 250 cells/well with a Multidrop Combi (Thermo Scientific) into two Greiner 1536 well white/solid bottom, high base, TC plates (789173-F) in 5 ul/well of growth medium (GM) without dexamethasone into columns 1+2
1b; Cells; 5 uL; Seed 250 cells/well with a Multidrop Combi (Thermo Scientific) into two Greiner 1536 well white/solid bottom, high base, TC plates (789173-F) in 5 ul/well of GM without dexamethasone + 4 ng/ml IFN-beta into columns 3 - 48. Add metal lids with gas-exchange holes
2; Incubate; 30 min; Incubate at 37C, 5% CO2, 95% RH
3; Compounds; 23 nl; Transfer DMSO control and library compounds in DMSO with Pin Tool (Wako)
4; Incubate; 24 hrs; Incubate at 37C, 5% CO2, 95% RH
5; Dispense; 2.5 ul; Add HiBit lytic reagent with a BioRAPTR FRD (Beckman Coulter)
6; Incubate; 10 min; Incubate in the dark at ambient temperature for lysis
7; Detector; 5 sec; Measure luminescence with ViewLux 1430 Ultra HTS (Perkin Elmer). Settings: Exposure = 5 sec, Gain = High, Speed = Slow, Binning = 2X
NOTES (numbers refer to sequence above)
1; HLA-B HiBit myoblasts cultured in GM - 4:1 ratio DMEM Glutamax (Thermo Fisher, 10566) : M199 (Thermo Fisher, 11150), 10% FBS (Hyclone Standard), 1% Pen/Strep, 50 ug/ml fetuin, 10 ng/ml hEGF, 1 ng/ml bhFGF, 10 ug/ml insulin, 0.4 ug/ml dexamethasone (supplements from Promocell, C-39360). […] Recombinant human IFN-beta (Peprotech, 300-02BC) was reconstituted in water, diluted in GM, and aliquots stored at -80C until day of use.
3; Control plate contained DMSO in columns 1 and 4, digitonin (Sigma, D141) cytotoxicity control in DMSO at 20 mM in column 2, and ruxolitinib (Selleckchem, S1378) inhibitor control in DMSO 16-point, 1:2 titration, high concentration = 17 mM in column 3. Digitonin and ruxolitinib stocks were reconstituted at 20 and 50 mM in DMSO and aliquots stored at -20C. Forty-eight compounds were added in an 11-point, 1:3 titration with a high final concentration of 46 uM by Pintool (Wako) from one library plates and one DMSO control plate
[…]
On the technique in general: HiBiT is a short tag that completes a luciferase, so light tracks the accessible tagged protein.
On to `Cc1oncc1C(=O)Nc1ccc(C(F)(F)F)cc1`, for which the Potency was 17.2 µM (active).

On to `Cc1cnc(Nc2ccc(N3CCN(C)CC3)cc2)nc1Nc1cccc(S(=O)(=O)NC(C)(C)C)c1`, for which the Potency is 2.43 µM (active).

`CC1(C)CN(C(=O)c2ccc(-c3cccc4nc(NC(=O)C5CC5)nn34)cc2)C1`: the Potency was 7.67 µM (active).

With `C=CC(=O)N1C[C@H](Nc2ncnc3[nH]ccc23)CC[C@@H]1C`, the Potency result was “inactive”.

For the compound `CCS(=O)(=O)N1CC(CC#N)(n2cc(-c3ncnc4[nH]ccc34)cn2)C1`, the Potency is 1.31 µM (active).

In the case of `CCS(=O)(=O)N1CCN(c2ccc(Nc3ncc(C(N)=O)c(NC4CC4)n3)cc2)CC1`, the Potency is 0.93 µM (active).

Consider `CC(=O)Nc1cc(Oc2ccc3c(nc(Nc4ccc(F)cc4F)n3C)c2C)ccn1`, for which the Potency was 0.37 µM (active).

Turning to `NC(=O)c1nc(-c2c(F)cccc2Cl)oc1Nc1ccc(C(=O)N2CCOCC2)cc1`, the Potency is 5.23 µM (active).

For `CNS(=O)(=O)CC1CCC(N(C)c2ncnc3[nH]ccc23)CC1` (centres undefined), the Potency is 4.66 µM (active).

Consider `C[C@@H]1CCN(C(=O)CC#N)C[C@@H]1N(C)c1ncnc2[nH]ccc12`, for which the Potency is 2.16 µM (active).

In the case of `O=C(Nc1nc2cccc(-c3ccc(CN4CCS(=O)(=O)CC4)cc3)n2n1)C1CC1`, the Potency was 15.3 µM (active).

Turning to `N#CCC1(n2cc(-c3ncnc4[nH]ccc34)cn2)CN(C2CCN(C(=O)c3ccnc(C(F)(F)F)c3F)CC2)C1`, the Potency is 0.861 µM (active).

As to `CC[C@@](C)(Nc1ccnc(-c2c[nH]c3ncccc23)n1)C(=O)NCC(F)(F)F`, the Potency was 8.29 µM (active).

Consider `CC(C)(C)c1nc2c3cc[nH]c(=O)c3c3cc(F)ccc3c2[nH]1`, for which the Potency was 1.26 µM (active).

For the compound `O=C(Nc1ccnc(NC(=O)C2CC2)c1)c1c(Cl)cccc1Cl`, the Potency is 4.48 µM (active).

As for `CN1CCN(c2cccc(Nc3nc4c(-c5ccc(S(C)(=O)=O)cc5)cccn4n3)c2)CC1`, the Potency is 3.06 µM (active).

Regarding `Cc1cc(Nc2cc(CN3CCOCC3)c3nc(C)c(Cc4ccc(Cl)cc4F)n3n2)n[nH]1`, the Potency is 14.2 µM (active).

For `CCC[C@H](NC(=O)/C(C#N)=C/c1cccc(Br)n1)c1ccccc1`, the Potency was 7.39 µM (active).

As to `C1=C/COCc2cc(ccc2OCCN2CCCC2)Nc2nccc(n2)-c2cccc(c2)COC/1`, the Potency is 2.16 µM (active).

For the compound `Cc1cc(Nc2cc(NC(=O)c3c(Cl)cccc3Cl)ccn2)nc(N)n1`, the Potency is 2.16 µM (active).

On to `CC(C)N(CCC(=O)c1ccc2ccccc2c1)Cc1ccccc1`, for which the Potency was 14.2 µM (active).

Take `N#CCNC(=O)c1ccc(-c2ccnc(Nc3ccc(N4CCOCC4)cc3)n2)cc1`: the Potency is 4.48 µM (active).

On to `Cc1cnc(Nc2ccc(CN3CCOCC3)cc2)nc1Nc1cccc(S(=O)(=O)NC(C)(C)C)c1`, for which the Potency is 5.43 µM (active).

As to `Fc1cc(-c2cccc3ncc(-c4cnn(C5CCNCC5)c4)nc23)cc(F)c1CN1CCOCC1`, the Potency was 17.9 µM (active).

For the compound `CN(C)c1ccc(Nc2nc(N)n(C(=O)c3c(F)cccc3F)n2)cc1`, the Potency was 6.58 µM (active).

`Cc1cnc(Nc2cccc(CN3CCOCC3)c2)nc1Nc1cccc(S(=O)(=O)NC(C)(C)C)c1`: the Potency was 10 µM (active).

Take `Cc1cc(Nc2nc(N[C@@H](C)c3ncc(F)cn3)ncc2Cl)n[nH]1`: the Potency is 1.47 µM (active).

Consider `Cc1cc(Nc2nc(N[C@@H](C)c3ccc(F)cc3)c(C#N)cc2F)n[nH]1`, for which the Potency is 1.08 µM (active).

As for `[2H]C([2H])([2H])NC(=O)c1nnc(NC(=O)C2CC2)cc1Nc1cccc(-c2ncn(C)n2)c1OC`, the Potency was 0.0711 µM (active).

Turning to `NC(=O)c1cnc2[nH]ccc2c1NC1C2CC3C[C@H]1CC(O)(C3)C2` (some centres undefined), the Potency was 1.72 µM (active).

On to `COc1nsc(NC(=O)N2C[C@H]3CC(N(C)c4ncnc5[nH]ccc45)C[C@H]3C2)n1` (some centres undefined), for which the Potency is 0.432 µM (active).

In the case of `COc1cc2ncnc(Nc3ccc(O)cc3)c2cc1OC`, the Potency entry is “inactive”.

In the case of `CC[C@@H]1CN(C(=O)NCC(F)(F)F)C[C@@H]1c1cnc2cnc3[nH]ccc3n12`, the Potency is 0.33 µM (active).

Take `N#CC[C@H](C1CCCC1)n1cc(-c2ncnc3[nH]ccc23)cn1`: the Potency is 0.861 µM (active).

Consider `CCCS(=O)(=O)NC1CC(N(C)c2ncnc3[nH]ccc23)C1` (centres undefined), for which the Potency was 3.7 µM (active).

Consider `N#C/C(=C\c1ccc(O)c(O)c1)C(=O)NCc1ccccc1`, for which the Potency entry is “inactive”.

As to `C[C@@]12O[C@@H](C[C@]1(O)CO)n1c3ccccc3c3c4c(c5c6ccccc6n2c5c31)CNC4=O`, the Potency was 0.415 µM (active).

As for `Cc1cnc(Nc2ccc(OCCN3CCCC3)cc2)nc1Nc1cccc(S(=O)(=O)NC(C)(C)C)c1`, the Potency is 3.56 µM (active).

On to `Cn1cc(Nc2nccc(N3C[C@H]4CC[C@@H](C3)N4C(=O)[C@@H]3CC3(F)F)n2)cn1`, for which the Potency is 3.56 µM (active).
